# This is a sample that favours compounds with a hit; in the whole collection about 4.6% have one here.
# GAA850 FXN act – increases GAA850 frataxin promoter reporter activity. AID 540364. HEK293 lucGAA850 FXN promoter luciferase reporter, 24 h; percent of 10 µM SAHA response. 360,000 tested, 0.56% active. activation, % at 6 µM;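 active means activation above the average of all compounds screened plus 3 SD, cutoff fixed separately per campaign, cut at about 7.5% in these data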
# HSF1 inhib – HSF1 inhibition; NIH3T3-HGL HSE-luciferase, MG132-induced, luminescence 8 h; stronger effect = lower value; 300,000 tested, 0.77% active; AID 2098; activity change, negative = inhibition, % at 7.5 µM (by protocol);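 active means more than half of replicate wells show activity change below -50%, luminescence cut by over half; inconclusive means some wells, but at most half, below -50%; inactive means no replicate well below -50%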;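 further: luciferase reports HSF-1 transcriptional activity via heat shock element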
# AHR act – human AHR activation | P35869 | AHR-responsive luciferase reporter cells, luminescence | activation, % at 5 µM | 320,000 tested, 2.5% active | AID 2796; in the data active means activation above about 47%
# HSF1 activator – increases HSF-1 driven luciferase reporter signal; NIH3T3-HGL HSF-1 luciferase reporter, MG132, 8 h; 100% = twice DMSO control signal; activation, % at 9 µM; 300,000 tested, 1.7% active;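 active means mean replicate activation of at least 50% with a set share of replicates each reaching 50%; inconclusive means only one of those two conditions met; inactive means mean below 50% and too few replicates reaching it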
# Hits are given with their value; – = inactive; ? = inconclusive; · = no result given.
SMILES,GAA850 FXN act,HSF1 inhib,AHR act,HSF1 activator
CC1CCc2sc(C(=O)NCCCn3ccnc3)cc2C1 (centres undefined),–,–,51.0,–
CCCCCC/C(C)=C1/SC(=S)NC1=O,–,–,–,–
CCC(=O)N1CCN(c2ccc(NC(=O)COc3ccc(CC)cc3)cc2)CC1,–,–,–,67
CC(C)n1cc(/C=N/NC(=O)COc2cccc3cccnc23)c2ccccc21,–,–,–,78
COc1ccc(CCn2c(S)nc3ccccc3c2=O)cc1,–,–,68,–
COn1c(=O)c(-c2ccc(C)cc2)[n+]([O-])c2ccccc21,–,–,–,–
CCC(CNc1cc(OC)cc2cccnc12)NC1CCCCC1 (centres undefined),–,-75.9,48.5,–
CC1(c2ccc(O)cc2)NC(=O)N(c2ccccc2)N1 (centres undefined),–,–,–,–
CCn1nc(NC(=O)CC(C)C)c2cc3cccc(C)c3nc21,–,–,–,–
CCN1C(=O)CSC1=NC12CC3CC(CC(C3)C1)C2,–,–,–,–
Cc1ccc(C)c(S(=O)(=O)N2CCN(C(=O)c3cnccn3)CC2)c1,–,–,–,–
Cc1cccn2c(=O)c3cc(C(=O)N4CCCCC4C)sc3nc12 (centres undefined),–,·,–,·
O=C(CSc1nnnn1-c1ccccc1)N1CCc2ccccc2C1,–,·,–,·
Clc1ncc(CN2CCN(c3ccccc3)CC2)s1,–,–,–,–
CCCC(C)C(=O)Nc1nc(C)c(-c2csc(Nc3ccc(Cl)cc3)n2)s1 (centres undefined),–,–,79,–
O=C(NCCCn1ccnc1)c1ccc2ccccc2c1,–,–,60.0,–
O=[N+]([O-])c1cccc(-c2ccc3nnc(SCc4ccccn4)n3n2)c1,–,–,–,63
O=C(O)CN1C(=O)/C(=C/c2ccc(SCc3ccccc3)o2)SC1=S,–,·,·,·
COc1ccc(NC(=O)c2cnc(C)cn2)c2ncccc12,·,–,·,–
COc1ccc(-c2cc3cc4c(cc3cn2)OCO4)cc1,–,·,–,·
CCn1cc([N+](=O)[O-])c(C(=O)Nc2nc(-c3ccc(C)cc3)c(C)s2)n1,–,–,–,–
Cc1c(NS(=O)(=O)c2cc(C(=O)NCCN(C)C)ccc2Cl)c(=O)n(-c2ccccc2)n1C,–,-74,–,–
COc1ccc(NC(=O)c2ccc3c(c2)N(C)CCS3)cc1,–,–,72,–
O=C(CCl)N(C/C=C/c1ccccc1)c1ccc2c(c1)OCCO2,–,-77,–,–
COc1cc2c(cc1OC)C(C)N(S(=O)(=O)c1ccc(C)cc1)CC2 (centres undefined),–,–,–,60.4
SMILES,GAA850 FXN act,HSF1 inhib,AHR act,HSF1 activator
O=C1S/C(=C\c2ccc(N3CCOCC3)o2)C(=O)N1Cc1c(F)cccc1Cl,–,–,–,251
Cc1cccc(C)c1NC(=S)NC(=O)c1ccc(Br)o1,–,–,69,–
CCOc1ccc(OCC(=O)Nc2ccc(OC)cc2[N+](=O)[O-])cc1,–,–,–,–
CCCc1cc(=O)oc2c(CN3CCCC3)c(O)c(Cl)cc12,–,–,–,–
O=C(NCCCn1ccnc1)c1sc2cccc(F)c2c1Cl,–,–,78.2,–
COC(=O)C1=C(C(=O)OC)[C@@H]2N(Cc3ccccc3)c3ccccc3[C@@]23C[C@@H](C(=O)OC)N(C(=O)c2cc(C)oc2C)C3=N1,–,–,–,–
O=c1cc(-c2ccc(O)c(O)c2)oc2cc(O)cc(O)c12,11.2,–,–,–
C/C(=N\NC(=O)c1nnn(-c2nonc2N)c1C(C)C)c1ccncc1,–,-51,–,–
CCS/C(N)=N/N=C/c1cc(C)ccc1O,–,–,–,–
Cc1ccc(S(=O)(=O)NC(=O)Nc2nnc(C)s2)cc1,–,–,–,–
COc1cc2nc3c4ccccc4n(CC#N)c3nc2cc1OC,·,–,·,–
CC(C)c1nnc(NC(=O)c2nc(S(=O)(=O)Cc3ccccc3F)ncc2Cl)s1,·,-80,–,–
C/C(=N\Nc1ncc(Cl)cc1Cl)c1ccc(N2CCOCC2)cc1,–,–,–,–
O=C(Nc1nnc(-c2ccccc2)s1)c1ccccc1O,–,–,–,–
Cc1cc(Cl)ccc1OCC(=O)Nc1ccc2oc(=O)ccc2c1,–,–,–,–
CC[C@@]1(C(=O)OC)N[C@H](CN(C)C(=O)Nc2ccc(Cl)cc2)[C@@H]2C(=O)N(C)C(=O)[C@@H]21,–,·,–,·
CCOc1ccc(C2NC(=O)NC(C)=C2C(=O)OCc2ccccc2)cc1 (centres undefined),–,–,–,–
Oc1ccc(Nc2nc(-c3ccccc3)nc3ccccc23)cc1,–,–,–,–
COc1cc(SC)ccc1C(=O)OCC(=O)NC1CCCCC1,–,–,–,–
COc1ccc(S(=O)(=O)N2CCN(Cc3ccccc3)CC2)c(C)c1,–,–,–,–
CCn1c(C)cs/c1=N\S(=O)(=O)c1ccccc1,–,–,–,–
C/C(=N\Nc1cccc2cccnc12)c1ccccc1O,–,–,50,54
c1ccc2[nH]c(NCc3ccc4c(c3)OCO4)nc2c1,–,–,–,55
c1coc(-c2nc3nc4ccccc4nc3n2CC2CCCO2)c1 (centres undefined),–,–,–,56
C#CCN(C[C@@H]1[C@@H](OC(=O)NCC2CCCCC2)[C@@H](OC(=O)NCC2CCCCC2)Cn2c(=O)ccc(=O)n21)S(=O)(=O)c1ccc(C)cc1,–,·,·,·
SMILES,GAA850 FXN act,HSF1 inhib,AHR act,HSF1 activator
Cn1cc(CCNC(=O)CC2C(=O)NCCN2Cc2cccc(Oc3ccccc3)c2)cn1 (centres undefined),–,-69,–,–
N/C(=N\OC(=O)COc1ccc(Cl)cc1)c1cccnc1,–,–,–,–
Cc1ccnc(NC(=O)c2cccc(S(=O)(=O)Nc3ccc(C)cc3C)c2)c1,–,·,61,·
Cc1ccc(OCc2ccc(Br)cc2)c([N+](=O)[O-])n1,·,–,–,77
O=C(Nc1cccc(C(=O)N2CCCCC2)c1)C1CCCC1,–,·,·,·
CC(=O)Nc1cccc(OCCCNC(=O)c2ccc(C(C)(C)C)cc2)c1,–,–,47,–
CCN(CC)C(=S)SCC(=O)Nc1ccc(S(N)(=O)=O)cc1,–,–,–,–
COc1cc(-c2noc(-c3cccs3)n2)cc(OC)c1OC,–,–,48,–
Cc1ccc(NCC(=O)N=Nc2c(O)[nH]c3ccc([N+](=O)[O-])cc23)cc1,·,·,125,·
COCc1cc(C)nc2sc(C(=O)OC)c(N)c12,–,–,–,–
O=C(Nc1nc2ccccc2[nH]1)c1ccccc1F,–,-75,–,–
CCN(Cc1ccccc1)C(=O)C(=O)c1cn(CC(=O)N2CCCC2)c2ccccc12,–,–,–,–
CCOC(=O)c1c(C)n(C)c2ccc(O)c(CN(CC)CC)c12,–,–,–,–
CCOc1ccccc1-c1nc(C(N)=O)c2[nH]c(=O)n(-c3ccccc3)c2n1,–,–,–,–
O=C(Nc1nc2ccccc2[nH]1)c1ccc(F)cc1,–,–,–,–
COc1ccc(-c2cc(C(=O)O)c(C)o2)cc1OC,–,-61,–,–
C(=N\Nc1nc2ccccc2[nH]1)/c1ccccc1,–,–,–,199

# Screening data: PubChem BioAssay, several laboratories
